# Compound activity as filed in PubChem.
# Sampled rows, rich in hits. Any-hit rate of the full collection: about 3%.
# Shn3 inh set2: reduction of Shn3 3'UTR firefly luciferase signal, primary screen, Schnurri-3 inhibitor project, cell-based, Clone20 osteoblasts, set 2 | 360,000 compounds, 0.52% hits | Clone20 osteoblast Shn3 3'UTR firefly luciferase, 24 h | inhibition, % at 12.5 µM | AID 588674, 2011;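 active = mean inhibition of at least 75% with every replicate also reaching 75%; inconclusive = mean inhibition at least 75% but some replicate below; inactive = mean inhibition below 75%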;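 note: 0% = median of neutral control wells and 100% = pilot-screen positive control compound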
# TRPM1 prom inh: inhibitors of MITF-dependent TRPM1 promoter reporter, primary screen, cell-based, SK-MEL-5, single point, luciferase; SK-MEL-5 TRPM1 promoter luciferase, 24 h; inhibition, % at 12.5 µM; 330,000 compounds, 0.83% hits; AID 488899, 2010;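 active = mean inhibition across replicates of 60% or more, whatever share of single replicates reaches that level; inconclusive = some that reach 60%, reason not given; inactive = mean inhibition across replicates below 60%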
# ABHD5 PLIN5 PPI: ABHD5-PLIN5 interaction inhibitors, primary screen, cell lysate, split luciferase complementation, luminescence | Perilipin-5 (Homo sapiens) + 1-acylglycerol-3-phosphate O-acyltransferase ABHD5 (Homo … | 360,000 compounds, 0.78% hits | inhibition, % at 4 µM | Split G. princeps luciferase complementation, 4 h;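 active = inhibition above the mean inhibition across every tested compound plus 3 SD, cut at about 22% in these data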;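 note: 0% = DMSO only wells and the 100% control is not disclosed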
# Target sequence (Q00G26 whole entry, looked up): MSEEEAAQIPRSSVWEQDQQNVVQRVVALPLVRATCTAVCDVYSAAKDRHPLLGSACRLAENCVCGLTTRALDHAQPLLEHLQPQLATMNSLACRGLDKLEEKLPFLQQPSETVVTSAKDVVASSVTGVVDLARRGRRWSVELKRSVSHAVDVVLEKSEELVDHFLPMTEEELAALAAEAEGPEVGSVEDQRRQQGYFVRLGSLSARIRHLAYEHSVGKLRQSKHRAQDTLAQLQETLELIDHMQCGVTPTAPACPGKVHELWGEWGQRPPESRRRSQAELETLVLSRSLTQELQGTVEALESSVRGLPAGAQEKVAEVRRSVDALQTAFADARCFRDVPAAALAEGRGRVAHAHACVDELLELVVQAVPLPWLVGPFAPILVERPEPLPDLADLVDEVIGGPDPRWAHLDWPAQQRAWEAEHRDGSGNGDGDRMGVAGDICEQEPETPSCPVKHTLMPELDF
# Target sequence (Q8WTS1 whole entry, looked up): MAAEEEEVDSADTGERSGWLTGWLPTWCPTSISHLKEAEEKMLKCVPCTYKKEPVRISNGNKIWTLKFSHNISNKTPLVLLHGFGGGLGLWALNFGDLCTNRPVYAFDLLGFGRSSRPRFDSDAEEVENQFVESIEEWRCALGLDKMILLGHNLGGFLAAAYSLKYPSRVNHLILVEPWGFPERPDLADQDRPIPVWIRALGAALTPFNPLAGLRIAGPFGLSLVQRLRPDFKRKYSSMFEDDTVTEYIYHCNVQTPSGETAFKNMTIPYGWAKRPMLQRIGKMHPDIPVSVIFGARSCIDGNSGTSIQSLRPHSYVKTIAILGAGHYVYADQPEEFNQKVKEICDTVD
# PAX8 inh HTS: inhibitors of PAX8-driven TPO luciferase reporter, primary screen, RMG-I cells, single concentration; SteadyGlo, 24 h; inhibition, % at 12.6 µM; 360,000 compounds, 1.2% hits;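 active = mean replicate inhibition at least 60% with every replicate also reaching 60%; inconclusive = only one of the two criteria is met; inactive = mean below 60% and not all replicates reaching 60%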;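 note: luciferase light reporting Pax8 driven TPO promoter activity; plate controls were median of neutral control wells for no effect and mitoxantrone controls for full effect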
# EWS-Fli inh: EWS/Fli-driven NR0B1 reporter inhibitors, primary screen, A673 cells, NR0B1 luciferase, luminescence, MLPCN library. AID 651661, 2012. viability-normalised. 350,000 compounds, 0.67% hits. inhibition, % at 12.6 µM;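 active = mean inhibition of at least 50% after viability correction, with every replicate also passing that limit; inconclusive = mean reaches 50% but only one of two replicates passes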;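 note: firefly luciferase signal divided by Alamar Blue viability fluorescence both relative to DMSO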
# Peg3 promoter: Peg3 promoter-driven luciferase inhibitors, primary screen, cell-based, HeLa, luciferase luminescence; HeLa PEG-Prom luciferase reporter, overnight; inhibition, % at 20 µM; 360,000 compounds, 1.7% hits; AID 588405, 2011;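 active = inhibition of at least 50% at 20 µM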
# * marks the source's active call; other numbers are inactive results; u = inconclusive; x = no result shown; ! = not active in a repeat.
SMILES,Shn3 inh set2,TRPM1 prom inh,ABHD5 PLIN5 PPI,PAX8 inh HTS,EWS-Fli inh,Peg3 promoter
FC(F)(F)c1nc2ccccc2n2c(-c3ccc(Cl)cc3)nnc12,-1.9,76.2*,1.6,x,x,51.0*
C[C@@H]1CN([C@H](C)CO)C(=O)c2cccc(NS(=O)(=O)c3cccs3)c2O[C@@H]1CN(C)C(=O)Nc1ccccc1,x,x,x,x,0.0,x
COc1ccc(NC(=O)Nc2ccc3c(c2)CC(=O)N([C@@H](C)CO)C[C@@H](C)[C@H](CN(C)Cc2ccc(-c4ccccc4)cc2)O3)cc1,x,x,x,74.9*,23.9,x
CC(C)NC(=O)N(C)C[C@H]1OCCCC[C@H](C)Oc2ccc(NC(=O)Nc3ccc4c(c3)OCO4)cc2C(=O)N([C@@H](C)CO)C[C@H]1C,x,x,x,5.1,-3.8,x
Cc1cccc2cc(/C=N/Nc3ccc(C(=O)O)cc3)c(Cl)nc12,-49.0,-170.7,2.3,-195.0,-84.3,-268.0
Cc1ccc(-c2nnc(Nc3ccccc3)o2)cc1,20.9,5.5,-5.6,x,62.7*,20.2
O=C(Nc1nccs1)c1ccccc1[N+](=O)[O-],1.7,-5.6,1.8,62.9*,-3.6,6.1
C[C@@H]1CCCCO[C@H](CN(C)C(=O)Nc2ccc3c(c2)OCO3)[C@H](C)CN([C@H](C)CO)C(=O)c2cc(NC(=O)Nc3ccc(F)cc3)ccc2O1,x,x,x,-21.3,0.9,x
C=CS(=O)(=O)N(Cc1ccccc1Br)[C@H](CO)Cc1ccccc1,-19.0,17.0,4.2,21.1,-7.4,84.4*
O=S(=O)(c1ccc2oc3ccccc3c2c1)N1CCCC1,26.8,-1.1,-2.7,x,x,21.3
O=C(O)COc1ccc(-c2nccc(-c3ccccn3)n2)cc1,20.9,44.8,6.1,-2.3,53.2*,-39.6
COc1ccccc1CNC(=O)C[C@H]1C[C@@H]2c3cc(NC(=O)C4CCOCC4)ccc3O[C@@H]2[C@@H](CO)O1,x,x,x,13.6,8.0,x
CC1CCC(C(C)C)C(OC(=O)C[n+]2cc(-c3ccc(Cl)cc3)n3c2CCC3)C1 (stereo not drawn),15.8,29.2,12.3,41.1,13.7,22.1
C[C@@H]1CN([C@H](C)CO)C(=O)c2cc(-c3cccnc3)cnc2O[C@H]1CN(C)C(=O)Nc1ccc2c(c1)OCO2,x,x,x,x,-7.4,x
Cc1cccc(N2CCN(C(=O)c3ccc4nc(-c5ccco5)c(-c5ccco5)nc4c3)CC2C)c1 (stereo not drawn),13.9,21.5,11.5,x,x,62.9*
COc1ccc(NC(=O)Nc2ccc3c(c2)C(=O)N([C@@H](C)CO)C[C@@H](C)[C@@H](CN(C)C(=O)Cc2ccccc2)OCCCC[C@@H](C)O3)cc1,x,x,x,33.9,2.8,x
CCOC(=O)c1csc(NC(=O)c2ccc(OCC)cc2)n1,7.5,13.6,1.7,10.3,53.4*,-6.8
C[C@H]1CN([C@@H](C)CO)C(=O)Cc2cc(NC(=O)c3ccncc3)ccc2O[C@@H]1CN(C)Cc1ccc2c(c1)OCO2,x,x,x,-1.0,-1.3,x
CCC(=O)c1ccc2c(c1)OCCO2,-13.8,0.0,6.4,10.1,-10.5,-1.0
O=C(c1ccccn1)N1C[C@@H]2[C@H](c3ccccc31)[C@@H](CO)N2C(=O)C1CCCC1,x,x,x,-13.4,-1.5,x
COc1ccc(CCN=C(N)C(C)c2ccccc2)cc1OC (stereo not drawn),6.8,9.8,-2.0,13.1,-2.7,3.4
O=C(C[C@@H]1CC[C@H]2[C@@H](COC[C@H](O)CN2S(=O)(=O)c2cccc(Cl)c2)O1)Nc1ccc(-c2ccccc2)cc1,x,x,x,67.4*,3.9,x
O=C1C(Cl)=C(NCc2cccnc2)C(=O)c2ccccc21,-8.9,97.7*,2.8,-14.6,58.5*,1.8
COc1ccc(NC(=O)N(C)C[C@@H]2Oc3ccc(NC(=O)C4CCCCC4)cc3CC(=O)N([C@@H](C)CO)C[C@@H]2C)cc1,x,x,x,x,-4.4,x
Cc1ccc(-c2nnn(CC(=O)N(Cc3cccs3)C(C(=O)NC3CCCC3)c3ccncc3)n2)cc1 (stereo not drawn),7.3,73.3*,2.7,x,x,9.0
SMILES,Shn3 inh set2,TRPM1 prom inh,ABHD5 PLIN5 PPI,PAX8 inh HTS,EWS-Fli inh,Peg3 promoter
CC1OC2CC(=O)OC2C2=C1C(=O)c1c(O)cccc1C2=O (stereo not drawn),93.8*,x,101.4*,x,49.9,103.4*
COc1cc(C2CC(=O)Nc3ccccc3S2)cc(OC)c1OC (stereo not drawn),16.0,8.3,7.8,x,x,51.3*
O=C(C[n+]1cccc(CNC(=O)c2ccc(OC(F)F)cc2)c1)Nc1ccc(F)cc1,3.1,-4.4,10.9,6.8,-2.8,16.9
O=[N+]([O-])c1ccc(-c2c(O)c3ccccc3c3nc4ccccc4nc23)cc1,8.0,6.5,-2.3,12.6,3.9,51.8*
O=C(O)c1cccc(NC(=S)N/N=C/c2ccccn2)c1,23.6,63.1*,-4.7,31.7,19.4,-61.9
COc1cc(NS(=O)(=O)c2ccc(OC)c(OC)c2)cc(OC)c1,5.2,4.7,-3.9,x,x,52.2*
O=C(CNS(=O)(=O)c1ccc(Br)cc1Cl)OCC(=O)c1ccc[nH]1,-1.2,3.7,-5.4,-14.9,0.7,7.9
CC(C)C(=O)NC(Nc1cccc2cccnc12)C(Cl)(Cl)Cl (stereo not drawn),34.3,6.4,-2.8,x,x,11.7
CCCC(=O)Nc1ccc2c(c1)C(=O)N(C)C[C@@H](OC)[C@@H](C)CN(C(=O)c1cnccn1)[C@@H](C)CO2,x,x,x,x,-1.9,x
CCO[C@@H]1OC(C(=O)NC2CC2)=C[C@H](c2coc3ccccc3c2=O)[C@H]1CCCO,92.1*,-4.1,7.0,0.2,2.3,-4.1
O=C(C[C@@H]1CC[C@H]2[C@@H](COC[C@@H](O)CN2Cc2cccc(F)c2)O1)NCC1CCCCC1,x,x,x,107.4*,0.1,x
Cn1c(=N)n(CC(=O)c2ccccc2)c2ccccc21,15.3,x,4.4,-76.9,65.1*,-92.3
Cc1ccc(S(=O)(=O)N(C)C[C@@H]2OCCCC[C@@H](C)Oc3ccc(NC(=O)Nc4ccc(F)cc4)cc3C(=O)N([C@H](C)CO)C[C@@H]2C)cc1,x,x,x,-19.6,-1.6,x
O=[N+]([O-])c1ccc(/C=N/NS(=O)(=O)c2ccc(Cl)cc2)o1,-6.8,11.5,9.9,2.9,3.6,16.7
COc1cc(C(=O)O/N=C(\N)c2ccccn2)cc(OC)c1OC,-30.3,-30.1,-1.0,-37.5,-10.6,-24.5
